PubChem BioAssay (NCATS)
“And” between values parts separate entries of the source, which are not always exact repeats. Equal values may be shown once. Records with an inconclusive call do not appear. Where a call stands in place of a potency, no number is given. The source made the active and inactive calls. The call rests on the fitted dose curve; in most records, active means well fitted curve in the direction sought with a large enough effect; inconclusive means small, poorly fitted or top-dose-only effect, or another doubt; inactive means no such curve, though single readings can be large; an effect the other way counts as inactive or inconclusive.

Experiments:
[1] = target: Glutathione peroxidase 1 (Homo sapiens) (UniProt P07203); test: Primary qHTS Assay for Inhibitors of Recombinant Selenoprotein Glutathione Peroxidase 1 (GPX1) (AID 1845191); further: nearly all actives have a fitted effect of over 65% in size; further: potency means the concentration at half of the fitted maximal effect
How it was run: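 NADPH consumption tracked by fluorescence at 340/450 nm between t=0 and t=15 min, room temperature. Final mix: 10 nM GPX1, 100 nM glutathione reductase, 1 mM GSH, 0.5 mM NADPH, 0.5 mM cumene hydroperoxide, 0.01% BSA; 30 min compound–enzyme preincubation.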

[2] = target: Phospholipid hydroperoxide glutathione peroxidase GPX4 (Homo sapiens) (UniProt P36969); test: Primary qHTS Assay for Inhibitors of Recombinant Selenoprotein Glutathione Peroxidase 4 (GPX4) (AID 1845192); further: nearly all actives have a fitted effect of over 65% in size; further: potency means the concentration at half of the fitted maximal effect; on activity change, negative = inhibition: series mostly up to about 50 µM
How it was run: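 NADPH consumption followed by fluorescence at 340/450 nm, t=0 and after 15 min at room temperature. Reaction started with cumene hydroperoxide (0.5 mM final) after 30 min compound–GPX4 preincubation; final 200 nM GPX4, 100 nM GR, 1 mM GSH, 0.5 mM NADPH.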

[3] = target: Luciferin 4-monooxygenase (Photinus pyralis) (UniProt P08659); test: Primary firefly luciferase (FLuc) qHTS assay for identification of artifact compounds. (AID 1845220); further: nearly all actives have a fitted effect of over 60% in size; on activity change, negative = inhibition: series mostly up to about 54 µM
How it was run: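 Compounds sat 15 min at room temperature with 10 uM luciferin and 10 uM ATP (pH 7.6 Tris acetate). Firefly luciferase (10 nM final) was then added, and luminescence was read 5 min later. Data normalized to no-enzyme and DMSO controls were Hill-fitted.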

[4] = Primary fluorescence-based thiol-reactive (MSTI) qHTS assay for identification of artifact compounds. (AID 1845221); further: nearly all actives have a fitted effect of over 65% in size; further: potency means the concentration at half of the fitted maximal effect;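 on activity change, negative = thiol reactive: series mostly up to about 54 µM; thiol-reactive compounds lower the probe fluorescence signal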
How it was run: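 A multi-concentration qHTS design tested compounds against 4 uM MSTI, pH 7.4 phosphate-buffered saline. Plates were protected from light for 1 h at room temperature before imaging fluorescence.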

[5] = test system: Nanoluciferase (engineered Oplophorus gracilirostris luciferase); test: Primary Nanoluciferase (NLuc) qHTS assay for identification of artifact compounds. (AID 1845222); further: series mostly up to about 54 µM
How it was run: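 Luminescence from secreted NLuc (filtered, 1:55-diluted S16 cell medium) read 5 min after Nano-Glo substrate; compounds preincubated 15 min, RT. Hill fits of inhibition normalized to DMSO and no-enzyme.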

Chain of Glutathione peroxidase 1 (Homo sapiens) (P07203 whole entry, looked up): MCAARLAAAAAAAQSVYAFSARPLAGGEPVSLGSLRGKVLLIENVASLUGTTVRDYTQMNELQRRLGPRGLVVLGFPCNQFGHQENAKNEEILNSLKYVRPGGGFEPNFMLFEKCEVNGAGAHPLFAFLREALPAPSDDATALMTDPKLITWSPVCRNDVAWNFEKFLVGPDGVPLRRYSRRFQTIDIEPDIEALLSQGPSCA
Chain of Phospholipid hydroperoxide glutathione peroxidase GPX4 (Homo sapiens) (P36969 whole entry, looked up): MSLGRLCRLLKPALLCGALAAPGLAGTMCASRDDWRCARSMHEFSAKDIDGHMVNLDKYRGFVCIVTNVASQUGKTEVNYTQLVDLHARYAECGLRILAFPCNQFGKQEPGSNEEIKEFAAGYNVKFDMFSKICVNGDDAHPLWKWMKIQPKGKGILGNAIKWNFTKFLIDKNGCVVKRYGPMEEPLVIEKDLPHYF

CC1(C)CC[C@]23CO[C@@]4(CCC5[C@@]6(C)CC[C@H](O[C@@H]7OC[C@H](O[C@@H]8O[C@H](CO)[C@@H](O)[C@H](O)[C@H]8O[C@@H]8OC[C@@H](O)[C@H](O)[C@H]8O)[C@H](O)[C@H]7O[C@@H]7O[C@H](CO)[C@@H](O)[C@H](O)[C@H]7O)[C@@](C)(CO)C6CC[C@@]5(C)[C@]4(C)C[C@H]2O)[C@@H]3C1 (stereo not given in full)
Potency [1]: inactive | Potency [2]: inactive | outcome [3]: inactive [at 11.6 µM] | activity change, negative = thiol reactive [4]: 317% [at 11.5 µM] (inactive) | activity, negative = inhibition [5]: 3.72% [at 11.6 µM] (inactive)

CSCC[C@H](NC(=O)[C@H](Cc1ccc(OS(=O)(=O)O)cc1)NC(=O)[C@@H](N)CC(=O)O)C(=O)NCC(=O)N[C@@H](Cc1c[nH]c2ccccc12)C(=O)N[C@@H](CCSC)C(=O)N[C@@H](CC(=O)O)C(=O)N[C@@H](Cc1ccccc1)C(N)=O
Potency [1]: inactive | Potency [2]: 15.8 µM (active)

CC(=O)N[C@H]1[C@H](O[C@H]2CC[C@@]3(C)C(CC[C@]4(C)C3CC=C3C5CC(C)(C)CC[C@]5(C(=O)O)C(O)C[C@]34C)C2(C)C)O[C@H](CO[C@@H]2O[C@H](C)[C@H](O)[C@H](O)[C@H]2O[C@@H]2OC[C@@H](O)[C@H](O)[C@H]2O)[C@@H](O)[C@@H]1O (stereo not given in full)
Potency [1]: inactive | Potency [2]: inactive | activity change, negative = inhibition [3]: -2.09% [at 11.6 µM] (inactive) | activity change, negative = thiol reactive [4]: 111% [at 11.5 µM] (inactive) | activity, negative = inhibition [5]: 3.71% [at 11.6 µM] (inactive)

CC(=O)O[C@@H]1CC[C@@]2(C)[C@H](CC[C@@H]3[C@@H]2C[C@H](OC(C)=O)[C@]2(C)[C@@H](C(C)=O)CC[C@@H]32)C1
Potency [1]: inactive | Potency [2]: inactive | Potency [3]: inactive | Potency [4]: inactive | Potency [5]: inactive

O=C(C1CCCCC1)N(CCN1CCN(c2ccccc2O)CC1)c1ccccn1
Potency [1]: inactive | Potency [2]: inactive | Potency [3]: inactive | Potency [4]: inactive | Potency [5]: inactive

Cc1cccc(C)c1N(CCCc1cccnc1)C(=O)C(C)N (stereo not given)
Potency [1]: inactive | Potency [2]: inactive

C/C(=C/C=C\C=C\Cc1cnco1)[C@@H](O)C(C)(C)C(N)=O
Potency [1]: inactive | Potency [2]: inactive | Potency [3]: inactive | Potency [4]: inactive | Potency [5]: inactive

Cc1[nH]cnc1C[C@H]1CCc2c(C)c3ccccc3n2C1=O
Potency [1]: inactive | Potency [2]: inactive

NC(=O)c1cnc(N[C@@H]2CCCC[C@@H]2N)nc1Nc1cccc(-n2nccn2)c1
Potency [1]: inactive | Potency [2]: inactive

CC(CCC1(O)OC2CC3C4CC=C5C[C@@H](O[C@@H]6O[C@H](CO)[C@@H](O[C@@H]7O[C@@H](C)[C@H](O)[C@@H](O)[C@H]7O)[C@H](O)[C@H]6O[C@@H]6O[C@@H](C)[C@H](O)[C@@H](O)[C@H]6O)CC[C@]5(C)C4CC[C@]3(C)[C@@]2(O)[C@@H]1C)CO[C@@H]1O[C@H](CO)[C@@H](O)[C@H](O)[C@H]1O (stereo not given in full)
Potency [1]: inactive | Potency [2]: inactive | outcome [3]: inactive [at 11.6 µM] | activity change, negative = thiol reactive [4]: 40.3% [at 11.5 µM] (inactive) | activity, negative = inhibition [5]: 0% [at 11.6 µM] (inactive)

OCC(O)COc1ccc(Cl)cc1 (stereo not given)
Potency [1]: inactive | Potency [2]: inactive

COc1c(C)cnc(Cn2cc(C#CCC(C)(C)O)c3c(Cl)nc(N)nc32)c1C
Potency [1]: inactive | Potency [2]: inactive | Potency [3]: inactive | Potency [4]: inactive

CC(=O)O[C@H]1[C@H](O)C[C@@]2(C)C(CC[C@]3(C)C2CC=C2C4CC(C)(C)CC[C@]4(C(=O)O)CC[C@]23C)C1(C)C (stereo not given in full)
Potency [1]: inactive | Potency [2]: inactive | Potency [3]: inactive | Potency [4]: inactive | Potency [5]: inactive

O=C(O)c1ccc(N2C(=O)/C(=C/c3ccc(-c4ccc([N+](=O)[O-])cc4)o3)C=C2c2ccccc2)cc1
Potency [1]: inactive | Potency [2]: inactive | Potency [3]: inactive | Potency [4]: 0.423 µM (active)

COc1ccc(C#Cc2ccc(C(=O)N3CCC[C@@H](CO)C3)cc2)cc1
Potency [1]: inactive | Potency [2]: inactive | Potency [3]: inactive | Potency [4]: inactive | Potency [5]: inactive

CC1(C)CC[C@]2(C(=O)O)CC[C@]3(C)C(=CCC4[C@@]5(C)C[C@@H](O)[C@H](O)[C@@](C)(CO)C5CC[C@]43C)[C@@H]2[C@@H]1O (stereo not given in full)
Potency [1]: inactive | Potency [2]: inactive | Potency [3]: inactive | Potency [4]: 10.3 µM (active) | Potency [5]: inactive

C1CNCCN1
Potency [1]: inactive | Potency [2]: inactive

CC(C)=CCC/C(C)=C/COCC1OC(n2ccc(=O)[nH]c2=O)C(O)C1O (stereo not given)
Potency [1]: inactive | Potency [2]: inactive | Potency [3]: inactive | Potency [4]: inactive | Potency [5]: inactive

CC(=O)O[C@H]1CC(C)(C)CC2[C@]13CO[C@@]21CCC2[C@@]4(C)CC[C@H](O[C@@H]5OC[C@H](O[C@@H]6O[C@H](CO)[C@@H](O)[C@H](O)[C@H]6O[C@@H]6OC[C@@H](O[C@@H]7O[C@H](CO)[C@@H](O)[C@H](O)[C@H]7O)[C@H](O)[C@H]6O)[C@H](O)[C@H]5O[C@@H]5O[C@H](CO)[C@@H](O)[C@H](O)[C@H]5O)[C@@](C)(CO)C4CC[C@@]2(C)[C@]1(C)C[C@H]3O (stereo not given in full)
activity, negative = inhibition [1]: 2.15% [at 9.52 µM] (inactive) | activity change, negative = inhibition [2]: 4.48% [at 9.73 µM] (inactive) | activity change, negative = inhibition [3]: 3.87% [at 11.6 µM] (inactive) | activity change, negative = thiol reactive [4]: 133% [at 11.5 µM] (inactive) | activity, negative = inhibition [5]: 2.8% [at 11.6 µM] (inactive)

COc1ccc(CCc2nc3cc(-c4c(C)noc4C)ccc3n2CC(C)N2CCOCC2)cc1Cl (stereo not given)
Potency [1]: inactive | Potency [2]: inactive | Potency [3]: inactive | Potency [4]: inactive | Potency [5]: inactive

CCc1cc(C(N)=O)ccc1-n1nc(C(C)C)c2c(-n3cnc(-c4cnn(C)c4)c3)ccnc21
Potency [1]: inactive | Potency [2]: inactive | Potency [3]: inactive | Potency [4]: inactive | Potency [5]: inactive

N#CC(CCCN1CCN(/N=C/c2cccnc2)CC1)(c1ccccc1)c1ccccc1
Potency [1]: inactive | Potency [2]: inactive | Potency [3]: inactive | Potency [4]: inactive | Potency [5]: inactive

Cc1nc(-c2cn3c(n2)-c2ccc(-c4cnn(C(C)(C)C(N)=O)c4)cc2OCC3)n(C(C)C)n1
Potency [1]: inactive | Potency [2]: 14.3 µM (active) and 20.2 µM (active) | Potency [3]: inactive | Potency [4]: inactive | Potency [5]: inactive

CCC/C=C\C=C/CCc1cc(O)c([C@@H]2O[C@H](CO)[C@@H](O)[C@H](O)[C@H]2O)c(O)c1C(=O)OC
Potency [1]: inactive | Potency [2]: inactive | Potency [3]: inactive | Potency [4]: inactive | Potency [5]: inactive

CO[C@@H]1CC(OC2CCC3(C)C(CCC45CCC(C6=CC(=O)OC6)C(C)(CCC43)C5=O)C2)O[C@H](C)[C@@H]1O[C@@H]1O[C@H](CO[C@@H]2O[C@H](CO)[C@@H](O)[C@H](O)[C@H]2O)[C@@H](O)[C@H](O)[C@H]1O (stereo not given in full)
Potency [1]: inactive | Potency [2]: inactive | activity change, negative = inhibition [3]: -4.2% [at 11.6 µM] (inactive) | activity change, negative = thiol reactive [4]: -1.23% [at 11.5 µM] (inactive) | activity, negative = inhibition [5]: -1.95% [at 11.6 µM] (inactive)

CCNC(=O)c1noc(-c2cc(Cl)c(O)cc2O)c1-c1ccc(OC)cc1
Potency [1]: inactive | Potency [2]: inactive | Potency [3]: inactive | Potency [4]: inactive | Potency [5]: inactive

CCN(Cc1ccccc1)C(=O)Cn1c(=O)n(C)c2cnc(-c3ccccc3)nc21
Potency [1]: inactive | Potency [2]: inactive | Potency [3]: inactive | Potency [4]: inactive | Potency [5]: inactive

Cc1cc2c(cc1N1C(=O)c3cccc4c(CCCO)ccc(c34)C1=O)n(C)c(=O)n2C
Potency [1]: inactive | Potency [2]: inactive | Potency [3]: inactive | Potency [4]: inactive | Potency [5]: inactive

CC[C@@H](C)Nc1cc(C(=O)NC2CC3CC[C@@H](C2)N3c2ccc(C(=O)C3CC3)cn2)c(C)cc1C(N)=O (stereo not given in full)
Potency [1]: 16.3 µM (active) | Potency [2]: 2.55 µM (active) | Potency [3]: inactive | Potency [4]: inactive | Potency [5]: inactive

COc1cc(C#N)ccc1S(=O)(=O)Nc1ccc2c(c1)cc(C)c(=O)n2C
Potency [1]: inactive | Potency [2]: inactive | Potency [3]: inactive | Potency [4]: inactive | Potency [5]: inactive

C[C@@H]1O[C@@H](O[C@H]2[C@H](O[C@H]3CC[C@@]4(C)C(CC[C@]5(C)C4C=C[C@]46OC[C@@]7(CCC(C)(C)C[C@H]74)[C@@H](O[C@@H]4O[C@@H](C)[C@H](O)[C@@H](O)[C@H]4O)C[C@]65C)[C@]3(C)CO)O[C@H](CO)[C@@H](O)[C@@H]2O[C@@H]2O[C@H](CO)[C@@H](O)[C@H](O)[C@H]2O)[C@H](O)[C@H](O)[C@H]1O (stereo not given in full)
Potency [1]: inactive | Potency [2]: inactive | outcome [3]: inactive [at 11.6 µM] | activity change, negative = thiol reactive [4]: 75.2% [at 11.5 µM] (inactive) | activity, negative = inhibition [5]: 3.17% [at 11.6 µM] (inactive)

C=C(C)C1CC(O)C(C)C12CC(O)C1(C)OC1C2O (stereo not given)
Potency [1]: inactive | Potency [2]: inactive | Potency [3]: inactive | Potency [4]: inactive | Potency [5]: inactive

CC1(C)CCCC2(C)C1C(=O)C=C(C(=O)O)C2(O)C(=O)O (stereo not given)
Potency [1]: inactive | Potency [2]: inactive | Potency [3]: inactive | Potency [4]: 9.47 µM (active) | Potency [5]: inactive

COc1ccncc1C(=O)NC(=O)Nc1ccc(-c2ccccc2)c(C(F)(F)F)c1
Potency [1]: inactive | Potency [2]: inactive | Potency [3]: inactive | Potency [4]: inactive | Potency [5]: inactive

C=C(C)C(=O)O[C@H]1/C(C=O)=C\CC/C(CO)=C/[C@H]2OC(=O)C(=C)[C@@H]2[C@@H]1OC
Potency [1]: inactive | Potency [2]: inactive | Potency [3]: inactive | Potency [4]: 3.69 µM (active) | Potency [5]: inactive

CC(=O)O[C@@H]1CC2C(C)(C)C(=O)C=C[C@]2(C)C2CC[C@@]3(C)[C@H](c4ccoc4)OC(=O)[C@H]4O[C@]43[C@@]21C (stereo not given in full)
Potency [1]: inactive | Potency [2]: inactive | Potency [3]: inactive | Potency [4]: inactive | Potency [5]: inactive

Cn1ccc(NC(=O)c2cc(Oc3ccc(C(=O)N4CCC4)c(F)c3)c3c(c2)OC(C)(C)C3)n1
Potency [1]: inactive | Potency [2]: inactive | Potency [3]: inactive | Potency [4]: inactive | Potency [5]: inactive
